# Test results as given in ChEMBL document CHEMBL1961873, “Compounds: GSK PKIS; Assays: Nanosyn kinase panel” (2012).
# Experiments:
# [1] = molecular target: Dual specificity protein kinase CLK3 (Homo sapiens) (UniProt P49761); conditions: at 1 µM;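 further: each value is the mean inhibition of CLK3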
# [2] = molecular target: Dual specificity tyrosine-phosphorylation-regulated kinase 1A (Homo sapiens) (UniProt Q13627); conditions: at 0.1 µM
# [3] = molecular target: Dual specificity tyrosine-phosphorylation-regulated kinase 1A (Homo sapiens) (UniProt Q13627); conditions: at 1 µM
# [4] = molecular target: Dual specificity tyrosine-phosphorylation-regulated kinase 1B (Homo sapiens) (UniProt Q9Y463); conditions: at 0.1 µM
# [5] = molecular target: Dual specificity tyrosine-phosphorylation-regulated kinase 1B (Homo sapiens) (UniProt Q9Y463); conditions: at 1 µM
# [6] = molecular target: T1, Dual specificity tyrosine-phosphorylation-regulated kinase 2 (Homo sapiens) (UniProt Q92630); conditions: at 0.1 µM
# T1 sequence (whole entry): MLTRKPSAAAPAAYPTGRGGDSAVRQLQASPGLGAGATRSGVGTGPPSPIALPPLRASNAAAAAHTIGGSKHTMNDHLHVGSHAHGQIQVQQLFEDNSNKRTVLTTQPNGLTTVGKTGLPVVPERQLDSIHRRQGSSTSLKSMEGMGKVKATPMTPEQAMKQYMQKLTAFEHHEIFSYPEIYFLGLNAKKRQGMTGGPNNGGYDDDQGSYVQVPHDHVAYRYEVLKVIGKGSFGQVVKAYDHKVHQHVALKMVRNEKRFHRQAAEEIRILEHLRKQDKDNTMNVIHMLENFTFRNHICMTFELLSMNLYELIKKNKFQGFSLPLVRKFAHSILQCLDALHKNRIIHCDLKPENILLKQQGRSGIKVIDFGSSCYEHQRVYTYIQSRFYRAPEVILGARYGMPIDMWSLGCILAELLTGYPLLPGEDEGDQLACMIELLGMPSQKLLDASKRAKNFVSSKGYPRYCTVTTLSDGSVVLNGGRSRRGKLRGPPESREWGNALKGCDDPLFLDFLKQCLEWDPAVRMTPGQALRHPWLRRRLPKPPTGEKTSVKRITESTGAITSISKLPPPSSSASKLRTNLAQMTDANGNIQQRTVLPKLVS
# [7] = molecular target: T1, Dual specificity tyrosine-phosphorylation-regulated kinase 2 (Homo sapiens); conditions: at 1 µM
# [8] = molecular target: Glycogen synthase kinase-3 alpha (Homo sapiens) (UniProt P49840); conditions: at 0.1 µM
# [9] = molecular target: Glycogen synthase kinase-3 alpha (Homo sapiens) (UniProt P49840); conditions: at 1 µM
# [10] = molecular target: Glycogen synthase kinase-3 beta (Homo sapiens) (UniProt P49841); conditions: at 0.1 µM
# [11] = molecular target: Glycogen synthase kinase-3 beta (Homo sapiens) (UniProt P49841); conditions: at 1 µM
# [12] = molecular target: Homeodomain-interacting protein kinase 1 (Homo sapiens) (UniProt Q86Z02); conditions: at 0.1 µM
# [13] = molecular target: Homeodomain-interacting protein kinase 1 (Homo sapiens) (UniProt Q86Z02); conditions: at 1 µM
# [14] = molecular target: T2, Homeodomain-interacting protein kinase 4 (Homo sapiens) (UniProt Q8NE63); conditions: at 0.1 µM
# T2 sequence (whole entry): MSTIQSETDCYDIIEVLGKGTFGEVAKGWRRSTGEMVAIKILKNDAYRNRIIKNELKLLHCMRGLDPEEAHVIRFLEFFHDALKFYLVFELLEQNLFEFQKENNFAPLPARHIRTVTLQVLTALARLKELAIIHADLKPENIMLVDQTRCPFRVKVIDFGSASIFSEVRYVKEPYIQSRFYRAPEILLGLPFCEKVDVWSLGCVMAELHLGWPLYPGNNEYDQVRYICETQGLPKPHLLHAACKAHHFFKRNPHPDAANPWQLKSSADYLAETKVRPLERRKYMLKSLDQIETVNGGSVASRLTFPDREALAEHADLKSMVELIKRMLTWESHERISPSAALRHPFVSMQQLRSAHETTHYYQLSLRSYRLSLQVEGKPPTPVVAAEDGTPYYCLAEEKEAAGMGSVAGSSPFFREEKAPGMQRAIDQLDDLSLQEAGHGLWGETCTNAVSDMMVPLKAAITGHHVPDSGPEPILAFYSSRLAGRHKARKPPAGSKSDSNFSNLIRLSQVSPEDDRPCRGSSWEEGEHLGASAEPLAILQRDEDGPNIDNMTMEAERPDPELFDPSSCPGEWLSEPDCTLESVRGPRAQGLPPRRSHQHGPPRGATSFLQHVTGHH
# [15] = molecular target: T2, Homeodomain-interacting protein kinase 4 (Homo sapiens); conditions: at 1 µM
# [16] = molecular target: Mitogen-activated protein kinase 9 (Homo sapiens) (UniProt P45984); conditions: at 0.1 µM
# [17] = molecular target: Mitogen-activated protein kinase 9 (Homo sapiens) (UniProt P45984); conditions: at 1 µM
# [18] = molecular target: Mitogen-activated protein kinase 1 (Homo sapiens) (UniProt P28482); conditions: at 0.1 µM
# [19] = molecular target: Mitogen-activated protein kinase 1 (Homo sapiens) (UniProt P28482); conditions: at 1 µM
# [20] = molecular target: Mitogen-activated protein kinase 3 (Homo sapiens) (UniProt P27361); conditions: at 0.1 µM;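 further: each value is a mean inhibition figure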
# Sequence of Mitogen-activated protein kinase 3 (Homo sapiens) (P27361 whole entry): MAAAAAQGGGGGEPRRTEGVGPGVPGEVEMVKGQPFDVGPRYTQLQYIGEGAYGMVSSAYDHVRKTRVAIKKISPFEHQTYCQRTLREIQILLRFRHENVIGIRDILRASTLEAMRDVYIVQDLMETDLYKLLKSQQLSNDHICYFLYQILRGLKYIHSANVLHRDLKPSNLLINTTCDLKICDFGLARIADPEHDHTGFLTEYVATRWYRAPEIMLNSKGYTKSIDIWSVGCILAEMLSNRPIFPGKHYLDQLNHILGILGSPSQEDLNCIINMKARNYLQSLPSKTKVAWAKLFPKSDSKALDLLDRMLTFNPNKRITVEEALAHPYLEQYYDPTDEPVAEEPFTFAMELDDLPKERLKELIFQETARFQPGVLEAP
# Sequence of Mitogen-activated protein kinase 1 (Homo sapiens) (P28482 whole entry): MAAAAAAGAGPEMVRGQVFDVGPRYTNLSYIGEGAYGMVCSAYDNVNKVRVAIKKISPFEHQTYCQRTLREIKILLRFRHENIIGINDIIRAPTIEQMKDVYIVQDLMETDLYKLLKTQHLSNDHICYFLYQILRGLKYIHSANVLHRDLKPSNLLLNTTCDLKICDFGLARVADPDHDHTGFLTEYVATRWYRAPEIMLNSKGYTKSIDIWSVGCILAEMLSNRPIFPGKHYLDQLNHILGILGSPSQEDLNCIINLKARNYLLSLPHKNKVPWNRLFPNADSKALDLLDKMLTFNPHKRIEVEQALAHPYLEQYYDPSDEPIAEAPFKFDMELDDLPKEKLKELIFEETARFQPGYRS
# Sequence of Mitogen-activated protein kinase 9 (Homo sapiens) (P45984 whole entry, looked up): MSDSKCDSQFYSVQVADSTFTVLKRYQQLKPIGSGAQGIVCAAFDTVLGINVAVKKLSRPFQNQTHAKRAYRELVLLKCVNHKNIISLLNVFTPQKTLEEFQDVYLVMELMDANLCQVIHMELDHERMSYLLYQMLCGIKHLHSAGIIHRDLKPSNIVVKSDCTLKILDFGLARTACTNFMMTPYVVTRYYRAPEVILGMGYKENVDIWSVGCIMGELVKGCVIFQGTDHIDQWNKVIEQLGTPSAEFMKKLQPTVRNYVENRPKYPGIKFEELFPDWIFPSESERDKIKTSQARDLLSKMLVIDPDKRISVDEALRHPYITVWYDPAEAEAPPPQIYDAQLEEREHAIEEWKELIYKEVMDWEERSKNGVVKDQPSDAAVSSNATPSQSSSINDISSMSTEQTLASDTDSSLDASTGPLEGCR
# Sequence of Dual specificity tyrosine-phosphorylation-regulated kinase 1B (Homo sapiens) (Q9Y463 whole entry, looked up): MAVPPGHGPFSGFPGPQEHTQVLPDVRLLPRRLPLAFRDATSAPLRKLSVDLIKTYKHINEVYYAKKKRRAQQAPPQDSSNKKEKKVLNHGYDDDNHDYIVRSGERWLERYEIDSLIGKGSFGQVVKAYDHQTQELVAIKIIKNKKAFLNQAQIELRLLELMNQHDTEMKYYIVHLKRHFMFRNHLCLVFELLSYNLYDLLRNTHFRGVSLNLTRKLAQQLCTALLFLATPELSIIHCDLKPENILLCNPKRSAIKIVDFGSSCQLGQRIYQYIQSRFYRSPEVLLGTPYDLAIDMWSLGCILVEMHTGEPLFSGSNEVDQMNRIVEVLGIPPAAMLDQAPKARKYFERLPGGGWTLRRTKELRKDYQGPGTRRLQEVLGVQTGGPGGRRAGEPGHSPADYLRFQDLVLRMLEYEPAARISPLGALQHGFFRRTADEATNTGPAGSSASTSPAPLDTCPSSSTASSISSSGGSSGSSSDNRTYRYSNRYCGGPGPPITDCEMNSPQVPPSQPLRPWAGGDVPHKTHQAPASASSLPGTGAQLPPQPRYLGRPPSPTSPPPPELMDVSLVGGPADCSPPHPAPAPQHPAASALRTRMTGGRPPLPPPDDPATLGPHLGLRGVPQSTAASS
# Sequence of Glycogen synthase kinase-3 alpha (Homo sapiens) (P49840 2-483 limits assumed): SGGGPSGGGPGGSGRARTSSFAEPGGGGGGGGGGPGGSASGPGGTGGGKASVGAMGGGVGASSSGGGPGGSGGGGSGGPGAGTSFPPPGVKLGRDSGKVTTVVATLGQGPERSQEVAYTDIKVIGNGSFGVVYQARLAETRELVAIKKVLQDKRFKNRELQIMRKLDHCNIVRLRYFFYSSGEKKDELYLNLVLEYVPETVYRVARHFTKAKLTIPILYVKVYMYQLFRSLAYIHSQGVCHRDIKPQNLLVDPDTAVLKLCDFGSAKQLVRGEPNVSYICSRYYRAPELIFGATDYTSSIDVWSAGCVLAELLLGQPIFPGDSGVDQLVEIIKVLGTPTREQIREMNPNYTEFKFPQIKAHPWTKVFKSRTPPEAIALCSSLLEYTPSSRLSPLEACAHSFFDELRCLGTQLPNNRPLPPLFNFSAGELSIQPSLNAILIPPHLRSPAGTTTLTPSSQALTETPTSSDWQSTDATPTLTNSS
# Sequence of Homeodomain-interacting protein kinase 1 (Homo sapiens) (Q86Z02 whole entry, looked up): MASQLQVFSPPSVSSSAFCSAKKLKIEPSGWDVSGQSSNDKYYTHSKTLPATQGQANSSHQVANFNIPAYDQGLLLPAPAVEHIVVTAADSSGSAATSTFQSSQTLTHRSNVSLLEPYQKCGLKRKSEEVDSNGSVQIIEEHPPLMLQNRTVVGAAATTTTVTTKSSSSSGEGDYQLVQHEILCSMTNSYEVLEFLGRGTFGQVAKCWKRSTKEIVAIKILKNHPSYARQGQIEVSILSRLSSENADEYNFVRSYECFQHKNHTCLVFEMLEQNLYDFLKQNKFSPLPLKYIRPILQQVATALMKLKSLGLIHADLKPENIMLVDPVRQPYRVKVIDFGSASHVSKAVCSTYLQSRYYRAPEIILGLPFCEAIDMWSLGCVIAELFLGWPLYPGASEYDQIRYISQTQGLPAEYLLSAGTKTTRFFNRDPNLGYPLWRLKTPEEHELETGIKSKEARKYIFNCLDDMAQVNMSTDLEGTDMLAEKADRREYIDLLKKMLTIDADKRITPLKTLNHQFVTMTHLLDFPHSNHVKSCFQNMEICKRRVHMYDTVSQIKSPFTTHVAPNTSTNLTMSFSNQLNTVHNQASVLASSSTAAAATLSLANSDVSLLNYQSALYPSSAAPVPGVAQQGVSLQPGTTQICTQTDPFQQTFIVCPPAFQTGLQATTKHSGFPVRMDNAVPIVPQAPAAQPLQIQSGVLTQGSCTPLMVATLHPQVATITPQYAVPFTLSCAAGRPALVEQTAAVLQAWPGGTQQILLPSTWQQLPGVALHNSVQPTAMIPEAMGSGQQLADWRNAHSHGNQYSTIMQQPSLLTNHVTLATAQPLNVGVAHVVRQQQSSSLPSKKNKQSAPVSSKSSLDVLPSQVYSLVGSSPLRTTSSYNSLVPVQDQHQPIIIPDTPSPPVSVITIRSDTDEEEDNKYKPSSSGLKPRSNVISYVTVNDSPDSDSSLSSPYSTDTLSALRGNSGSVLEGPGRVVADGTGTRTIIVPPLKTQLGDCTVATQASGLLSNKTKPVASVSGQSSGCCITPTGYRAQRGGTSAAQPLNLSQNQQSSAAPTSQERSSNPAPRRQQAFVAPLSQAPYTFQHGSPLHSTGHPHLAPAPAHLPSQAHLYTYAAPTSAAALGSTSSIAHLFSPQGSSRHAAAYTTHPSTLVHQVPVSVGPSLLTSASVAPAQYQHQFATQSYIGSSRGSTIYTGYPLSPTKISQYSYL
# Sequence of Dual specificity protein kinase CLK3 (Homo sapiens) (P49761 whole entry, looked up): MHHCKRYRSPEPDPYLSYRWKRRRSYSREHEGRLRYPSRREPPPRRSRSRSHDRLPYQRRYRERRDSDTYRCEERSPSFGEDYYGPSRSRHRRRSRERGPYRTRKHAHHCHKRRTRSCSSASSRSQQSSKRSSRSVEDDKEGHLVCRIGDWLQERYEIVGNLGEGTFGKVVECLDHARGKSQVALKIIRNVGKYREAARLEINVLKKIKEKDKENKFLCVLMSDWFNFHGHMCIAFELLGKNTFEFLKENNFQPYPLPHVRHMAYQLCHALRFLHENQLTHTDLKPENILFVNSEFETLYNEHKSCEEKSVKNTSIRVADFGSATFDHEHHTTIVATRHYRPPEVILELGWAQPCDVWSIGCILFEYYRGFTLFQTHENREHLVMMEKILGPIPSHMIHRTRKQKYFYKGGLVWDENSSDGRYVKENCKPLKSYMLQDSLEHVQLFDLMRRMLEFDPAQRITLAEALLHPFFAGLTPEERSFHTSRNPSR
# Sequence of Glycogen synthase kinase-3 beta (Homo sapiens) (P49841 whole entry, looked up): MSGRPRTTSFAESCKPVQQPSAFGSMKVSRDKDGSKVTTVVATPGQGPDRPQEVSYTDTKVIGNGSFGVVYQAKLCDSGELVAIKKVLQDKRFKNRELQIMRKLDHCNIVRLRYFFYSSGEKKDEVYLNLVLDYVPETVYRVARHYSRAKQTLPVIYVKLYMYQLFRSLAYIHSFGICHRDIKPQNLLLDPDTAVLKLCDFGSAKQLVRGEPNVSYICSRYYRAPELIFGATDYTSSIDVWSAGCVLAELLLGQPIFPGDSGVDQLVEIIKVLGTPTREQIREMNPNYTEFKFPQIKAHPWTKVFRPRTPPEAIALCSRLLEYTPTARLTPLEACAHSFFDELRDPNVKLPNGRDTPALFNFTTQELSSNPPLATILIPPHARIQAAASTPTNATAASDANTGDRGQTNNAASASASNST
SMILES,inhibition [1] [%],inhibition [2] [%],inhibition [3] [%],inhibition [4] [%],inhibition [5] [%],inhibition [6] [%],inhibition [7] [%],inhibition [8] [%],inhibition [9] [%],inhibition [10] [%],inhibition [11] [%],inhibition [12] [%],inhibition [13] [%],inhibition [14] [%],inhibition [15] [%],inhibition [16] [%],inhibition [17] [%],inhibition [18] [%],inhibition [19] [%],inhibition [20] [%]
Cc1ccc(O)cc1Nc1ccnc2cc(-c3ccccn3)ccc12,2.88,2.56,4.96,0.53,1.85,3.35,5.79,2.73,6.51,1.23,5.65,1.24,5.57,1.19,0.77,2.32,11.5,-0.57,4.7,1.59
O=S(=O)(CCNCc1ccc(-c2ccc3ncnc(Nc4ccc(OCc5cccc(F)c5)c(Cl)c4)c3c2)o1)c1ccccc1,-0.68,3.49,5.29,-0.71,0.19,3.86,2.88,3.49,4.1,2.66,2.57,0.47,4.11,3.74,5.4,5.87,5.2,7.56,8.99,6.61
CC(=O)NCc1cccc(C#Cc2cncnc2Nc2ccc(OCc3cccc(F)c3)c(Cl)c2)c1,0.27,1.8,6.71,0.66,1.17,1.17,-0.66,3.24,8.35,2.82,7.42,-1.17,0.08,-1.54,2.87,0.88,0.54,0.71,1.78,-0.54
CS(=O)(=O)CCNCc1coc(-c2ccc3ncnc(Nc4ccc(OCc5ccccc5)cc4)c3c2)c1,0.66,1.48,2.33,-0.25,1.83,3.02,4.76,2.99,4.78,2.21,6.33,-1.59,2.97,0.96,8.92,1.82,2.72,2.46,3.11,3.44
COC(=O)Nc1nc2ccc(S(=O)(=O)c3ccc(NC(=O)Nc4cc(C(F)(F)F)ccc4F)cc3)cc2[nH]1,0.84,1.81,3.41,0.89,0.66,2.74,3.12,2.8,7.37,0.8,7.61,-0.95,0.3,-0.96,1.06,3.14,3.4,1.4,2.17,3
CCn1c(-c2nonc2N)nc2ccccc21,2.22,1.62,14.6,1.02,7.36,2.66,5.28,3.32,24,3.21,17.4,1.47,4.99,1.45,4.14,3.53,2.53,1.93,3.93,3.48
Nc1ncc(-c2cccc(S(N)(=O)=O)c2)c2scc(-c3ccc(F)c(Cl)c3)c12,0.34,2.01,3.66,-0.65,0.74,3.42,2.46,3.06,4.87,2.78,3.65,0.64,3.02,1.4,4.49,2.92,20.5,6.27,7.98,3.4
